{"source": "PubChem BioAssay", "note": "Activity calls are given as the source filed them.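 The calls were made as follows: active = inhibition above 20% together with a positive visual image hit; inconclusive = visual image hit but inhibition not above 20%; inactive = no visual image hit.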", "data": [{"test": "inhibitors of TNFa-induced NFkB p65 translocation, primary screen, imaging, HUVEC, MLSMR starter and 10KST1 sets (AID 438);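 also: compound added about 3h40 before a 20 min TNFalpha stimulation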;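 as to inhibition: signal is the nuclear over cytoplasmic p65 intensity ratio per well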", "conditions": "HUVEC TNFa-induced p65 nuclear translocation; cell count: measured here: nuclei count (cytotoxicity indicator), at 2.08 µM; inhibition: at 2 µM, stronger effect = higher value, 0% TNFa-plus-vehicle, 100% no-TNFa wells", "values": [{"smiles": "O=C(Cn1nc(Cc2ccncc2)c2ccccc2c1=O)N1CCN(C(=O)c2ccco2)CC1", "cell count": 780, "inhibition": "-7.3% (inactive)"}, {"smiles": "O=C(CSc1nnnn1-c1ccc2c(c1)OCO2)NCc1cccs1", "cell count": 240, "inhibition": "4.8% (inactive)"}, {"smiles": "Cc1occc1-c1nnc(SCC(=O)c2ccc(F)cc2)n1Cc1ccco1", "inhibition": "5% (inactive)", "cell count": 370}, {"smiles": "CC(C)(C)NC(=O)C(c1ccco1)N(C(=O)Cn1nnc(-c2ccc(F)cc2)n1)c1ccccc1F", "note": "(stereo not drawn)", "cell count": 562, "inhibition": "1.2% (inactive)"}, {"smiles": "CCOC(=O)C(CC)Sc1nc2c(c(=O)[nH]c(=O)n2C)n1C/C=C(/C)Cl", "note": "(stereo not drawn)", "cell count": 775, "inhibition": "-12.9% (inactive)"}, {"smiles": "CCN1CCN(C(=O)Cn2ncc3ccsc3c2=O)CC1", "inhibition": "-1.8% (inactive)", "cell count": 697}, {"smiles": "Cc1cc(N2CCOCC2)nc2ccc(NC(=O)C3CCC(C)CC3)cc12", "note": "(stereo not drawn)", "inhibition": "-2.7% (inactive)", "cell count": 434}, {"smiles": "O=C(Nc1cccc(F)c1)C1C2C=CC3(CN(CCCN4CCOCC4)C(=O)C13)O2", "note": "(stereo not drawn)", "inhibition": "-5.5% (inactive)", "cell count": 661}, {"smiles": "C=CCn1c(=O)n(CCOC)c(=O)c2sc3ccccc3c21", "inhibition": "-3.4% (inactive)", "cell count": 733}, {"smiles": "Cc1ccc(C(=O)CSc2n[nH]c(-c3ccco3)n2)cc1C", "inhibition": "0.7% (inactive)", "cell count": 397}, {"smiles": "Cc1ccc(-c2cn3nc(C)c(C)nc3n2)cc1", "inhibition": "-23.3% (inactive)", "cell count": 778}, {"smiles": "O=C(NCCO)c1cc2ccccc2cc1O", "inhibition": "-8.2% (inactive)", "cell count": 489}, {"smiles": "CCOCCCNC(=O)CS(=O)(=O)Cc1nc(-c2cccc(OC)c2)oc1C", "inhibition": "-43.9% (inactive)", "cell count": 558}, {"smiles": "COc1ccccc1Cn1nnc2c(=O)[nH]c(C3CCN(C(=O)c4ccccc4Cl)CC3)nc21", "inhibition": "3.2% (inactive)", "cell count": 324}]}]}
